The entries come from a sample that favours hits as a whole.
DT40 TDP1 no CPT: qHTS for Inhibitors of human tyrosyl-DNA phosphodiesterase 1 (TDP1): qHTS in cells in absence of CPT. DT40 Tdp1-/- hTDP1 cells, no CPT, ATP luminescence, 48 h. Potency, µM (titrated, usually from 46.2 µM), without a hit: at the highest dose activity change, negative = growth inhibition, hits mostly inhibitors. hit rate 15% among 420,000. AID 686978, 2013; note: potency is the fitted concentration of half-maximal effect; nearly all actives have a fitted effect of over 55% in size
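Compound effects on proliferation are scored in DT40 Tdp1-/-;hTDP1 cells in the absence of CPT. ATP levels (CellTiter-Glo luminescence) are recorded after a ≥48 hr, 37 °C incubation.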
IL-1B inflam inh: inhibitors of inflammasome signaling (IL-1 beta secretion); AID 743279; hit rate 4.7% among 360,000; THP-1 LPS/ATP IL-1B secretion, AlphaLISA, 16 h; active compounds read low; activity change, % at 57.5 µM; in the data active = activity change below about -50%; inconclusive = mostly about -30% to -49%
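Secreted IL-1B measured by AlphaLISA bead assay after 16 h compound exposure of THP-1 cells; compounds (final up to 57.5 uM) added 1 h before LPS (250 ng/mL) and ATP (1.25 mM) stimulation; lower signal means less secretion.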
HT1080NT lethal: kills 2HG-producing HT-1080-NT fibrosarcoma cells | Potency, µM (series often up to 46.1 µM), without a hit: at the highest dose activity, negative = less viability, actives largely listed as cytotoxic | HT-1080-NT fibrosarcoma viability, CellTiter-Glo ATP luminescence, 48 h | AID 686970 | hit rate 1.6% among 360,000;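 note: NT is the 2HG producing partner of a matched IDH1 knockdown line; potency is the fitted concentration of half-maximal effect; 0% = DMSO-treated cells and -100% = media-only wells without cells; nearly all actives have a fitted effect of over 55% in size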
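750 cells/well, RPMI + 5% FBS; 2 h settle, compound pin-transfer, 48 h at 37 degrees C. CellTiter-Glo 10 min RT, luminescence. Normalized to DMSO and media-only wells.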
HT1080 IDH1KD tx: toxicity to HT-1080 IDH1 knockdown cells (counter line); Potency, µM (highest dose often 46.1 µM), for the others: top-dose activity, negative = toxicity, hits mostly cytotoxic; HT-1080 IDH1 knockdown viability, ATP luminescence, 48 h; hit rate 2% among 360,000; AID 686971;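 note: potency is the fitted concentration of half-maximal effect; 0% = DMSO wells and -100% = cell-free medium wells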
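IDH1KD HT-1080 cells, 750/well, RPMI + 5% FBS; compound pinned after 2 h settling; 48 h, 37 °C; CellTiter-Glo luminescence; % activity normalised to DMSO and no-cell wells; curves fitted, classed by r2 and efficacy.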
TDP1 cell CPT: DT40-hTDP1 cell growth loss with CPT | chicken DT40 Tdp1-/-;hTDP1 cells + 20 nM CPT, ATP luminescence, 48 h | Potency, µM (titrated, usually from 46.2 µM), for the others: at the highest dose activity change, negative = growth inhibition, usual class: inhibitors | hit rate 12% among 420,000; note: potency is the fitted concentration of half-maximal effect; nearly all actives have a fitted effect of over 55% in size
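Chicken DT40 Tdp1-/- cells complemented with human TDP1, 400 cells/well, exposed to compounds plus 20 nM camptothecin for at least 48 h at 37 C; viability read as ATP content by CellTiter-Glo luminescence.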
12-LOX inh: ALOX12 (human) lipoxygenase inhibition; AID 1671190; purified 12hLO, xylenol orange hydroperoxide absorbance; Potency, µM (series often up to 108 µM), for inactives: top-dose activity change, negative = inhibition, hits mostly inhibitors; hit rate 1.1% among 580,000; P18054; note: potency is the fitted concentration of half-maximal effect
Target sequence (P18054 whole entry, looked up): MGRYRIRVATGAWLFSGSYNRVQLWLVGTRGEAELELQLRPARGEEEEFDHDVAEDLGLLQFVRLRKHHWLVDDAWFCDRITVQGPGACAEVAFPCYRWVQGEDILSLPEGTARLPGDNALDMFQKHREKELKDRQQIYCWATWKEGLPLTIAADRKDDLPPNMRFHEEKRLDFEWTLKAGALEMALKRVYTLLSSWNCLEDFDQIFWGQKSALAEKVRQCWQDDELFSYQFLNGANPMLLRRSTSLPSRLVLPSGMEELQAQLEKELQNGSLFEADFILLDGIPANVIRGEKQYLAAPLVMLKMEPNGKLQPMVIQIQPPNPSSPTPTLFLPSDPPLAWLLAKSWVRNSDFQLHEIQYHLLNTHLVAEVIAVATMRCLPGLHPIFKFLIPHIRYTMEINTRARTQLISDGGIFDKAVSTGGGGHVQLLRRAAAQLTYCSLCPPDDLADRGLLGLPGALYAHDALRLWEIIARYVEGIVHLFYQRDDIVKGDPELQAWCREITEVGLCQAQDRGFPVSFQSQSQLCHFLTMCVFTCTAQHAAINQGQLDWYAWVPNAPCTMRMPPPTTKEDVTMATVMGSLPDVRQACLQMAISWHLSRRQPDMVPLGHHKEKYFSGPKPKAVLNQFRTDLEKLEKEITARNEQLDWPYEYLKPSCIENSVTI
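Purified human 12hLO (150 nM final) in 25 mM Hepes, 0.01% Triton X-100, pH 7.0 was preincubated 15 min at room temperature with compound. Then 40 uM arachidonic acid was added, 30 min. Hydroperoxide was read by Fe-XO absorbance ratio 573/405 nm.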
* marks the source's active call; other numbers are inactive results; i = inactive; ? = inconclusive; / = no result given; [ ] = dose if it differs, or a comment. Unless noted, calls come from the whole dose curve; as a rule, active = well fitted curve in the direction sought with a large enough effect; inconclusive = small, poorly fitted or top-dose-only effect, or another doubt; inactive = no such curve, though single readings can be large; an effect the other way counts as inactive or inconclusive. Unless noted, % is set by controls: 0 for no effect and ±100 for the full control effect.

SMILES	DT40 TDP1 no CPT	IL-1B inflam inh	HT1080NT lethal	HT1080 IDH1KD tx	TDP1 cell CPT	12-LOX inh
Cc1ccc(-c2csc3ncnc(N4CCN(C(=O)c5ccco5)CC4)c23)cc1	?	-11	?	?	?	?
CC(=O)n1cc(N(C(=O)CCl)c2ccc(C)cc2)c2ccccc21	1.6µM*	-95*	2.3µM*	2.9µM*	3.3µM*	?
COc1ccc(OC)c(S(=O)(=O)N(C)CC(=O)N2CCN(c3ccc(F)cc3)CC2)c1	-21%	-2	-1%	-4%	-25%	1%
O=C1NC(c2ccc3c(c2)OCO3)Oc2ccccc21 (stereo unspecified)	-7%	-17	4%	-8%	-7%	-12%
CCOc1ccc(S(=O)(=O)N(CC)CC(=O)NC2CC2)cc1Cl	/	/	/	/	/	-1%
COc1ccc(C(=O)Nc2ccc3nc(SCc4ccc(C)cc4)sc3c2)cc1	?	/	/	/	-21%	-14%
O=C(CN(C(=O)c1cc2c(s1)CCC2)C1CCCC1)NCc1cccs1	18µM*	?	-7%	5%[9.24 µM]	8.2µM*	-20%
Cn1cc(CCNC(=O)c2ccc3oc(-c4cccc(F)c4)nc3c2)cn1	/	/	/	/	/	-2%
CC(C)CC(OC(=O)c1cccs1)C(=O)NCC1CCCO1 (stereo unspecified)	-4%	8	-1%	3%	-7%	0%
CCOC(=O)C1(Cc2cccc(OC)c2)CCN(CC2CC=CCC2)CC1 (stereo unspecified)	23µM*	33	-20%	-11%	?	12%
Cc1nc2nc(NC(=O)c3ccc(C(C)(C)C)cc3)[nH]n2c(=O)c1C	0%	/	/	/	16%	-14%
O=C(CCc1ncc(-c2c(F)cccc2F)o1)NC1=NCCS1	/	/	/	/	/	1%
N#CC1=C(SCC(=O)Nc2ccccc2)NC(=O)C(C#N)C12CCCCC2 (stereo unspecified)	/	/	/	/	/	0%
COc1ccccc1NC1=C(NC(C)=O)C(=O)c2ccccc2C1=O	?	14	?	?	18µM*	-18%
COc1c(OC(C)=O)ccc(/C=C/c2ccc3cccc(OC)c3n2)c1[N+](=O)[O-]	18µM*	-85*	?	?	26µM*	-3%
Cc1cc(C)cc(C(=O)Nc2ccc(-c3nnc4n3CCCC4)cc2)c1	/	/	/	/	/	45%
CN(Cc1ccccc1)C(=C(Cl)Cl)/C(=C1/NCCN1C)[N+](=O)[O-]	9%	11	22%	3%	-8%	-18%
CCCCOc1ccc(C(=O)Nc2cccc3cccnc23)cc1	/	/	/	/	/	-14%
CC(=O)N(C(C)=O)c1ncc2c([nH]c3ccccc32)c1C#N	?	-6	11µM*	7.1µM*	?	-12%
O=C(NCCn1cc(SCc2ccccc2Cl)c2ccccc21)c1cccs1	?	/	/	/	23µM*	0%
CNS(=O)(=O)c1cc(-c2nnc(Nc3ccc(NC(C)=O)cc3)c3ccccc23)ccc1C	18µM*	?	1%	-9%	16µM*	3%
CC(C)CN1CC(COCc2ccccc2)Oc2ccccc2S1(=O)=O (stereo unspecified)	?	-17	-4%	-7%	21µM*	3%
O=C(NCC1(O)CCCCC1)C1CCN(c2nc(-c3ccccc3)nc3c2CCC3)CC1	/	/	/	/	/	-4%
O=C(COc1ccc(C2SCCCS2)cc1)Nc1ccc(F)cc1	/	/	/	/	/	-5%
Cc1ccccc1C(=O)Nc1cccc(NC(=O)c2ccc(C(C)(C)C)cc2)c1	5.8µM*	/	/	/	8.2µM*	12%
SMILES	DT40 TDP1 no CPT	IL-1B inflam inh	HT1080NT lethal	HT1080 IDH1KD tx	TDP1 cell CPT	12-LOX inh
CCC(=O)N1CCc2cc(S(=O)(=O)N(CC)c3cccc(C)c3)ccc21	?	-2	-9%	-20%	?	0%
N#Cc1ccc(Sc2nc3ccccc3[nH]2)nc1	/	/	/	/	/	-34%
CCOc1cc(S(=O)(=O)NCCO)ccc1Cl	/	/	/	/	/	-30%
COCCN[C@@H]1C[C@@H]2c3[nH]c4ccccc4c3C[C@@H](C(=O)OC)N2[C@H](c2ccc(C(F)(F)F)cc2)C1	/	/	/	/	/	2%
O=c1c2ccccc2oc2cc(NCCCN3CCOCC3)ccc12	?	-51*	-4%	-1%	?	-1%
Cc1nc2sc(-c3ccccc3)nn2c(=O)c1Br	?	1	-2%	1%	23µM*	3%
FC(F)(F)c1nnc2ccc(N3CCCCC3)nn12	-23%	92	0%	6%	10%	148%
CN1C(=O)[C@H]2[C@@H](c3ccc(C(F)(F)F)cc3)N[C@]3(CCCN(Cc4ccc(Cl)cc4)C3=O)[C@H]2C1=O	16µM*	11	10%	12%	1%	-22%
Cc1ccc2nc(-c3ccsc3)c(NC3CCCC3)n2c1	13µM*	19	4%	5%	10µM*	-4%
CCOC(=O)c1c(S(=O)(=O)N2CCCC(C(=O)N(C)Cc3ccccc3)C2)c(C)n(C)c1C (stereo unspecified)	?	/	/	/	12µM*	-11%
CCC(C(=O)NCCC1=CCCCC1)c1ccccc1 (stereo unspecified)	15µM*	-1	12%	6%	?	-17%
COc1ccc(/C(C)=N/Nc2nc3ccccc3nc2C)cc1OC	?	8	-19%	?	?	?
Fc1ccc(NC(=S)NN=Cc2ccccc2Cl)cc1	3.3µM*	-1	-22%	-18%	2.3µM*	50µM*
C/C(=N\Nc1cccc2cccnc12)c1ccc(N)cc1	18%	29	-11%	-8%	-28%	-29%
O=C(Cc1ccccc1Cl)N[C@H]1CCOC[C@H]1C1CCOCC1	/	/	/	/	/	28%
COc1ccc(C(CCN2CCCC(C)C2)c2c(OC)cc(OC)c3c(-c4ccccc4)cc(=O)oc23)cc1 (stereo unspecified)	2.9µM*	-26	?	?	3.3µM*	?
Cn1nc(-c2ccc(OCC(=O)Nc3ccccc3)cc2)c2ccccc2c1=O	26µM*	-13	1%	-1%	23µM*	-3%
CC(C)CCNC(=O)CCC(=O)NNc1nc2ccccc2c2nc(-c3ccccc3)nn12	21µM*	-2	-12%	-8%	21µM*	0%
CSc1ccccc1OCc1cc(C(=O)N(C)Cc2ccc3nsnc3c2)no1	-28%	i	7%	5%	?	-18%

Screens: PubChem, National Center for Advancing Translational Sciences (NCATS)
